This is an account of results in the supplement of paper PMC13380429.

Structures are written as SMILES. Values without a mark were called inactive.

For this experiment, the system named is Vero E6 infected with SARS-CoV-2. The experiment is described as follows: inhibition of SARS-CoV-2 cytopathic effect; higher = more antiviral protection, active = above 15. Conditions: 1 nM; 48 h.
For the molecule `Cc1cc(I)ccc1Nc1c(C(=O)NOCC2CC2)cc(F)c(F)c1F`, the “inhibition of SARS-CoV-2 cytopathic effect” value (“inhibition” for short) is 0.41%.
In the case of `c1ccc2c(-c3cnn4cc(-c5ccc(N6CCNCC6)cc5)cnc34)ccnc2c1`, the “inhibition” value is 1.9%.
In the case of `CCCOc1ccc(S(=O)(=O)N2CCN(CCO)CC2)cc1-c1nc2c(CCC)cn(CC)c2c(=O)[nH]1` [mirodenafil], the “inhibition” value was -1.57%.
Then `N#CC(c1ccnc(OCc2ccc(CN3CCOCC3)cc2)n1)c1nc2ccccc2s1` (stereo not given), with -1.68%; and `C[C@@H]1CN(c2c(F)c(F)c3c(=O)c(C(=O)O)cn(C4CC4)c3c2F)C[C@H](C)N1` [orbifloxacin], with -6.82%; and `COCC(=O)Nc1c(I)c(C(=O)NCC(O)CO)c(I)c(C(=O)N(C)CC(O)CO)c1I` (stereo not given) [iopromide], with -2.42%.
With `O=C(c1ccccc1)C(O)c1ccccc1` (stereo not given) [benzoin] the figure was 0.3%.
As for `N=C(N)NCCCC[C@@H]1NC(=O)CCSSC[C@@H](C(N)=O)NC(=O)[C@@H]2CCCN2C(=O)[C@H](Cc2c[nH]c3ccccc23)NC(=O)[C@H](CC(=O)O)NC(=O)CNC1=O` [eptifibatide], the “inhibition” value is -0.98%.
With `NNCCc1ccccc1` [phenelzine] the figure was 1.22%; with `O=C(Nc1ccc(C(O)(C(F)(F)F)C(F)(F)F)cc1)c1ccc(C(F)(F)F)cc1`, 0.8%; with `Cc1ccc(Oc2ccccc2-c2csc(N=C3NCCCN3)n2)c(C)c1` [abafungin], 2.5%.
As for `Nc1c(S(=O)(=O)O)cc(Nc2cccc3ccccc23)c2c1C(=O)c1ccccc1C2=O`, the “inhibition” value was -0.33%.
Then `Nc1ccc(S(=O)(=O)Nc2ccccn2)cc1` [sulfapyridine], with -1.16%.
With `C[C@H](Cc1ccc(OCC(=O)O)cc1)NC[C@H](O)c1cccc(Cl)c1` the figure was -1%; with `c1ccc(CNCc2ccc(CN3CCCNCCNCCCNCC3)cc2)nc1`, 0.27%; with `NC1=N[C@@](c2cccc(-c3cncnc3)c2)(c2ccnc(C(F)F)c2)c2cccc(F)c21`, 0.77%.
In the case of `CN(CCOP(=O)(O)O)C(=N)N` [creatinol-phosphate], the “inhibition” value was -1.02%.
Then `CCOc1ccc(-c2nc(-c3cccc4c3CCC4NCCO)no2)cc1OCC` (stereo not given), with -0.52%; and `O=C(Oc1ccc(Br)cc1)N1CCN2CCC1CC2`, with 1.3%; and `CC[C@H](C)n1cc(C)c2c(C(=O)NCc3c(C)cc(C)[nH]c3=O)cc(-c3ccc(N4CCNCC4)nc3)cc21`, with 1.2%.
For the molecule `CCCCCCCN(CC)CCC[C@@H](O)c1ccc(NS(C)(=O)=O)cc1` (racemic) [ibutilide], the “inhibition” value is -3.47%.
Then `Cc1ccc(Cl)c(Nc2ccccc2C(=O)O)c1Cl` [meclofenamic-acid], with -0.6%.
Then `COC(F)(F)C(Cl)Cl` [methoxyflurane], with 0.46%; and `O=P(O)(O)CN(CCN(CP(=O)(O)O)CP(=O)(O)O)CP(=O)(O)O`, with -3.44%.
For `O=C(NCCCNc1nc(Nc2cccc(NC(=O)N3CCCC3)c2)ncc1I)c1cccs1`, the “inhibition” value was -2.02%.
With `C=C1CC[C@H](O)C/C1=C/C=C1\CCC[C@]2(C)[C@@H]([C@H](C)CCCC(C)(C)O)CC[C@@H]12` [calcifediol] the figure was 0.8%; with `C#Cc1cccc(Nc2ncnc3cc(OCCOC)c(OCCO)cc23)c1`, 2.26%; with `O=C(O)c1ccc2c(c1)nc(Nc1cccc(Cl)c1)c1ccncc12`, -2.63%.
As for `CCCCCCCCCCCCCCCC(=O)OC(CC(=O)[O-])C[N+](C)(C)C` (stereo not given) [palmitoylcarnitine], the “inhibition” value is 0.08%.
With `CNc1ncc2cc(-c3cc(NC(=O)NCCC(C)(C)C)c(F)cc3C)c(C)nc2n1` the figure was 0.87%; with `Cc1ccc(OCCSc2ncccn2)c(Br)c1`, -2.86%; with `NC(=O)c1ccc[n+]([C@@H]2O[C@H](COP(=O)([O-])OP(=O)(O)OC[C@H]3O[C@@H](n4cnc5c(N)ncnc54)[C@H](O)[C@@H]3O)[C@@H](O)[C@H]2O)c1` [nadide], -2.68%.
With `CCN1CCN(C(=O)Cc2ccc(Nc3ncc(F)c(Nc4ccc(C(=O)Nc5ccccc5Cl)cc4)n3)cc2)CC1` [aurora-a-inhibitor-i], the “inhibition” value is -0.07%.
As for `N[C@@H](CS)C(=O)O` [L-cysteine], the “inhibition” value is 1.7%.
For `COc1cc(Br)c(Nc2nc(-c3c(C)nc4ncccn34)cs2)c(Br)c1`, the “inhibition” value was -0.04%.
